Assay outcomes (PubChem)
This excerpt belongs to a sample that is enriched for hits.
HePTP inhibitor: inhibitors of human HePTP phosphatase, primary screen, biochemical, absorbance, leukemia target. recombinant HePTP phosphatase activity, OD absorbance. hit rate 0.64% among 110,000. inhibition, % at 20 µM. Tyrosine-protein phosphatase non-receptor type 7 (Homo sapiens), P35236; in the data active = inhibition above about 50%;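 note: plate controls were vehicle for no effect and reference inhibitor for full effect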
TNAP act DEA: human TNAP enzyme activators, primary screen, biochemical, luminescent, intermediate phosphate acceptor level; activation factor at 20 µM; Alkaline phosphatase, tissue-nonspecific isozyme (Homo sapiens), P05186; AID 813, 2007; purified TNAP, CDP-star luminescence, 100 mM DEA, 30 min; hits give high values; scale: 0 levamisole-inhibited, 1 vehicle-only enzyme; 64,000 tested, under 10 active;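 active = activation factor of at least 2 at 20 µM, relative to controls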
Target sequence (P05186 whole entry, looked up): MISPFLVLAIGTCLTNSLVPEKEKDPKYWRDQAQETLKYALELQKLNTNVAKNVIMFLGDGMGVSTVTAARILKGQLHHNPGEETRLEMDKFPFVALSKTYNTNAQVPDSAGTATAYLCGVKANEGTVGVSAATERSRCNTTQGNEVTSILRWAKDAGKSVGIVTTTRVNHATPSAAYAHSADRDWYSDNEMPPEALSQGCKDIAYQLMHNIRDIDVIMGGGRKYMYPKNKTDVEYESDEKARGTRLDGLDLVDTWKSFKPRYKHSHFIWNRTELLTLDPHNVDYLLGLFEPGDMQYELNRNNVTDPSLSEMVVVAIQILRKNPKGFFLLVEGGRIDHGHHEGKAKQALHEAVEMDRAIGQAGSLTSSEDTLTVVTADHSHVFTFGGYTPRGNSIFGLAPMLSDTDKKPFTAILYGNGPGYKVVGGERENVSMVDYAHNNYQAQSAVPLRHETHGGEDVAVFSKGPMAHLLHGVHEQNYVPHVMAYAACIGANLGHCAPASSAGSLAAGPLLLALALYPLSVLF
Calb biofilm kill: clotrimazole potentiators killing Candida biofilms, primary screen, with clotrimazole, Alamar Blue; inhibition, % at 6 µM; C. albicans biofilm + clotrimazole; hit rate 0.14% among 85,000;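 active = inhibition above 20%; inactive = inhibition below 20%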;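 note: preformed 24 hr biofilms exposed to compound for 48 hr; 0% = biofilm without compound and 100% = blank killed by clotrimazole plus chlorhexidine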
D1 mod: D1 CRE-luciferase signal change, two-sided – cell-based, HEK293 D1, dopamine EC30, D1 allosteric modulator project, primary screen. D(1A) dopamine receptor (Homo sapiens), P21728. dopamine EC30 potentiation; actives deviate in either direction. B-score at 10 µM. hit rate 5.9% among 58,000;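 active = luminescence count or its row- and column-corrected plate score outside the 99.7% band of the plate's sample wells, on either side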
PLAP activator: PLAP enzyme activators, biochemical, luminescence, HTS; Alkaline phosphatase, placental type (Homo sapiens), P05187; purified PLAP enzyme, luminescent substrate read-out; hits give high values; activation fold at 20 µM; hit rate 1.2% among 96,000; in the data active = activation fold above about 2
DAT uptake mod: changed hDAT dopamine uptake under cocaine IC80, either direction, primary screen, cocaine antagonist project, cell-based, LLC-PK1 hDAT, [14C]-dopamine uptake, MLSMR; LLC-PK1 hDAT cells, [14C]-dopamine uptake with cocaine IC80; actives deviate in either direction; B-score at 10 µM; AID 449768, 2010; Sodium-dependent dopamine transporter (Homo sapiens), Q01959; hit rate 1.3% among 110,000;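 active = Z score or B-score, a plate-position-corrected score, falls beyond the plate's 99.7% confidence bounds, in either direction; inactive = both scores lie inside the 99.7% bounds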;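 note: scored against the spread of the other compound wells on the same plate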
D1 PAM confirm: D1 receptor positive allosteric modulators, retest, confirmation, cell-based, HEK293 D1, CRE-luciferase, duplicate; hit rate 88% among 2,200; luminescence at 10 µM; dopamine EC30 potentiation; hits give high values; shares compounds with D1 mod;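 active = luminescence in either of two replicates above the same-plate mean plus 3 SD of the low-dose dopamine control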
D1 no dopamine: D1 receptor agonism without dopamine, confirmation, mechanism study for D1 allosteric modulator project, cell-based, HEK293 D1, CRE-luciferase, secondary assay 1; luminescence at 10 µM; shares compounds with D1 mod; hit rate 0.8% among 1,900; luminescence, no dopamine; hits give high values; AID 646, 2007; in the data active = luminescence above about 3900
Isoprot counter: alters isoproterenol CRE-luciferase response in HEK293 cells; HEK293 D1 CRE-luciferase, isoproterenol EC30 counter-screen; hits give high values; hit rate 63% among 2,200; luminescence at 10 µM; shares compounds with D1 mod;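 active = luminescence in either replicate above plate mean of wells with a partly effective reference agonist dose plus 3 SD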;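 note: isoproterenol raises cAMP through native beta-adrenoceptor Gs so signal bypasses D1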
* = called active by the depositor; / = no result given.

SMILES	HePTP inhibitor	TNAP act DEA	Calb biofilm kill	D1 mod	PLAP activator	DAT uptake mod	D1 PAM confirm	D1 no dopamine	Isoprot counter
C=CCc1c(C)nc(SC)nc1Nc1ccc(C(=O)O)cc1	5	0.9	2	8.2*	1.1	0.055	11532*	/	2576
O=C1C(Cl)=C(NCC2CCCO2)C(=O)N1c1ccccc1 (stereo not drawn)	-6	0.5	-4	0.5	1	0.97	/	/	/
COc1ccccc1-c1cc(C2CC2)nc(N)c1C#N	-5	0.9	8	9.4*	1	-0.091	11344*	1800	3600*
COc1ccc2c(C(F)(F)F)cc(=O)oc2c1C	9	0.9	3	4.8*	/	-0.0058	6684*	1588	3676
Cc1cccc(NC(=O)CSc2nc(C)cc(C)n2)c1	2	/	/	/	/	/	/	/	/
O=C(c1ccc2nc3ccccc3c(=O)n2c1)N1CCN(Cc2ccc3c(c2)OCO3)CC1	/	/	/	/	1.5	0.94	/	/	/
COC(=O)CSc1nc2sc3c(c2c(=O)n1C1CCCCC1)CCN(C)C3	6	0.9	9	15*	1.6	/	21932*	1592	4432*
COc1cccc(C(=O)N2c3cc(OC)ccc3-c3c(ssc3=S)C2(C)C)c1	5	/	/	/	/	/	/	/	/
COc1ccc(NC2c3ncccc3C(=O)N2Cc2ccccc2)c(OC)c1 (stereo not drawn)	4	0.9	1	19*	/	0.34	14524*	1572	4532*
CCOc1cc2nc(-c3ccc(OC)c(OC)c3)nc(N3CCOCC3)c2cc1OC	9	0.9	4	13*	1.4	0.88	10492*	1512	5440*
CC(=O)c1sc(NC(=O)c2ccccc2F)nc1C	5	1	4	-5.1*	1.1	0.16	/	/	/
CCN1CCN(Cc2nc3c(c(=O)n(C)c(=O)n3C)n2CCCc2ccccc2)CC1	4	0.9	3	/	1.3	/	/	/	/
CCc1ccc2oc(=O)cc(CN3CCOCC3)c2c1	-2	0.9	1	5.9*	1	0.48	13788*	1736	2892
Cc1nn2cc(-c3ccc(Cl)cc3)nc2s1	2	0.9	5	/	0.8	-0.3	/	/	/
CC(=O)Oc1ccc2nc(-c3ccc([N+](=O)[O-])c(C)c3)oc(=O)c2c1	-8	/	/	/	/	/	/	/	/
COc1ccc(CN2CCN(Cc3cccc([N+](=O)[O-])c3)CC2)cc1Br	-8	/	/	/	/	/	/	/	/
COc1cc(NC2c3ncccc3C(=O)N2Cc2ccco2)cc(OC)c1 (stereo not drawn)	-8	1	/	12*	1.3	0.099	14836*	1576	4156*
O=C(NCC1CCCO1)c1cc(-c2ccco2)nc2ccccc12 (stereo not drawn)	20	1	7	/	0.9	-0.05	/	/	/
CCCNC(=O)c1ccc2snnc2c1	/	/	6	/	/	0.21	/	/	/
COc1ccc2[nH]c(=O)c(CN(Cc3cccs3)Cc3nnnn3C(C)(C)C)cc2c1	-8	0.9	6	5.3*	1.3	2.5*	7020*	1520	2408
COC(=O)c1ccc(-n2nnnc2SCC(=O)Nc2cc(OC)ccc2OC)cc1	2	0.9	3	1.1	0.9	0.42	/	/	/
COc1ccccc1N(CC(=O)NCCSC)S(=O)(=O)c1ccccc1	6	/	/	/	/	/	/	/	/
Cc1c2c(nc3c(C(=O)NC4CCCC4)cnn13)CCCC2	1	0.9	0	5*	1.3	0.37	11564*	1764	3860*
O=C(NCCCc1ccccc1)c1cnc2n(c1=O)CCS2	/	/	1	-0.036	1.2	0.28	/	/	/
CCOC(=O)c1c(NC(=O)c2cccs2)sc(C)c1CC	1	0.9	0	3.8*	1.1	0.23	10804*	1624	2760
SMILES	HePTP inhibitor	TNAP act DEA	Calb biofilm kill	D1 mod	PLAP activator	DAT uptake mod	D1 PAM confirm	D1 no dopamine	Isoprot counter
O=C(NCCO)C(=O)Nc1ccc(Oc2ccccc2)cc1	-7	/	/	/	/	/	/	/	/
COc1ccc(-c2nnn(CC(=O)c3c[nH]c4ccccc34)n2)cc1OC	0	1	1	8.1*	0.9	0.2	19116*	1776	5892*
CCOC(=O)c1oc2c(c1C)/C(=N/OC(C)=O)CCC2	5	/	/	/	/	/	/	/	/
O=C1C(Cl)=C(NCC2CCCO2)C(=O)N1C1CCCCC1 (stereo not drawn)	2	0.8	4	4.4*	1.3	-0.098	8656*	1704	2776
O=C1NC(=S)N(c2cccc(Cl)c2)C(=O)/C1=C\c1ccc(N2CCCC2)cc1	16	/	/	/	/	/	/	/	/
CC(C)Cn1nc(NS(=O)(=O)c2ccccc2)c2cc3ccccc3nc21	7	0.9	2	1.1	1.1	0.07	/	/	/
CCOC(=O)/C(C(N)=NCCO)=C(/O)OCC	-13	/	/	/	/	/	/	/	/
O=C(Cc1ccccc1)Nc1nonc1NC(=O)c1ccccc1	28	1	3	4.1*	1.1	-0.21	8752*	1296	2948*
CCOC(=O)C1=C(C)Nc2nc(SC)nn2C1c1ccc(C(=O)OC)cc1 (stereo not drawn)	2	1	5	4*	0.8	-0.0079	8432*	1672	2952
Fc1cccc(Cl)c1CSc1nnnn1-c1ccc2c(c1)OCO2	-10	0.9	6	5.8*	0.8	0.39	11540*	/	2836*
O=C(CCNS(=O)(=O)c1ccc2c(c1)CCC(=O)N2)NCc1ccc2c(c1)OCO2	-5	0.9	2	2.9*	1.1	-1.6	6928*	1720	2668
CCCCNC(=O)C1CCCN1C(=O)Nc1cccc(OC)c1 (stereo not drawn)	2	0.9	9	30*	1.1	-0.78	4704	1636	3176
c1ccc(N2N=C(c3cccs3)CC2c2cccs2)cc1 (stereo not drawn)	-7	/	/	/	/	/	/	/	/
CCS(=O)(=O)CCSc1nc2c(cc1C#N)CCCC2	9	1	4	5.5*	0.8	1.4	19348*	1760	3564*
CCSc1nnc(-c2ccncc2)o1	/	/	5	/	1	0.25	/	/	/
CCCn1c(CCc2ccccc2)nnc1SCC(=O)N1CCOCC1	3	0.9	-4	3.2*	1.1	-0.27	4772	1664	2068
O=C(O)C(c1ccccc1)C1(O)CCCC1 (stereo not drawn)	-1	1	0	/	0.9	1.7*	/	/	/
